The panel holds about 83,000 compounds, 20% with a hit somewhere; the sample as a whole holds those more often.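 Results are percent growth after 48 hours of single-concentration exposure. 100 means growth as in untreated cells, lower positive values show inhibition; negative values down to -100 show cell death.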 A number with no mark means an inactive call. Active and inactive are the calls of the source. Rule for the calls: active = growth percent below 10; inactive = the rest.
How the values were obtained:
Assay in all cases: NCI-60 one-dose screen, 48 h (100 = growth as untreated, 0 = no growth, -100 = all killed)
Conditions in all cases: 10 µM unless noted
[1] = system: SR leukemia
[2] = system: RPMI-8226 leukemia
[3] = system: OVCAR-8 ovarian
[4] = system: OVCAR-4 ovarian
[5] = system: SK-OV-3 ovarian
[6] = system: IGROV1 ovarian
[7] = system: OVCAR-3 ovarian
[8] = system: HS 578T breast
[9] = system: NCI/ADR-RES ovarian
[10] = system: T-47D breast
[11] = system: MDA-MB-435 melanoma
[12] = system: SW-620 colon
[13] = system: MCF7 breast
[14] = system: HCT-116 colon
[15] = system: HCC-2998 colon
[16] = system: KM12 colon
[17] = system: OVCAR-5 ovarian
[18] = system: BT-549 breast

Structure (SMILES)	growth [1]	growth [2]	growth [3]	growth [4]	growth [5]	growth [6]	growth [7]	growth [8]	growth [9]	growth [10]	growth [11]	growth [12]	growth [13]	growth [14]	growth [15]	growth [16]	growth [17]	growth [18]
COc1ccc(C(=O)C/C(=C\c2ccc(Cl)cc2)C(=O)NCc2ccccc2)cc1	60.3%	75.7%	82.3%	105%	79.3%	86.3%	100%	86.4%	89.1%	65.3%	68.8%	98.2%	86.1%	82.5%	93.1%	99.7%	–	–
Nc1n[nH]c2cccc(C#Cc3cccc(C(=O)Nc4cc(C(F)(F)F)cc(C(F)(F)F)c4)c3)c12	49.7%	52.6%	82.9%	85.4%	109%	45.7%	–	54.9%	74.2%	73.9%	47.6%	78.6%	65.5%	35.3%	80.3%	43.9%	75.9%	–
COc1ccc(C(=O)Nc2cccc(-c3cc(=O)c4c(OC)c(OC)c(OC)cc4o3)c2)cc1	28.6%	18.8%	57.9%	62%	108%	53.9%	–	42.9%	60.2%	45%	69.6%	88%	66.5%	47.8%	70.3%	46.3%	–	51.4%
O=C(/C=C/c1cccc(Cl)c1)c1ccc(Nc2nc(Nc3ccc(F)cc3)nc(Nc3ccc(Cl)cc3)n2)cc1	75.6%	5.94% (active)	92.8%	111%	131%	113%	130%	110%	100%	113%	117%	104%	230%	82.3%	98.2%	112%	–	172%
Nc1cc(C(=O)NC[C@H]2CN(c3ccc(N4CCC(C(=O)O)CC4)cc3)C(=O)O2)ccc1Cl	95.4%	100%	103%	107%	113%	103%	114%	107%	103%	98.3%	108%	97.7%	–	105%	107%	100%	–	104%
CCOC(=O)c1ccc(NC(=O)c2nc(-c3cc(OC)c(OC)c(OC)c3)n(-c3ccc(Cl)cc3)n2)cc1	92.7%	82.1%	91.5%	95.4%	94.3%	88.9%	99.7%	74.5%	90.8%	77.6%	88.9%	–	86.7%	87.8%	107%	94%	–	–
NC(=O)CSc1oc(-c2ccccc2)nc1S(=O)(=O)c1ccc(Br)cc1	79.3%	81.1%	49.4%	45.4%	88.3%	93%	–	56.1%	–	57.8%	81%	94.4%	75%	50.6%	93.3%	89%	109%	62.1%
CSc1nc(N)c(NS(=O)(=O)c2ccc(C(C)=O)cc2)c(=O)[nH]1	119%	110%	107%	117%	117%	106%	105%	105%	96.8%	102%	102%	102%	85.9%	92.7%	112%	103%	–	98.4%
COc1cc2cc(NCc3cccc(Cl)c3)nc(C)c2cc1OC	29.6%	8.04% (active)	45.3%	68%	56.9%	24.6%	60.1%	76.3%	–	52.7%	4.19% (active)	17%	55.4%	8.02% (active)	38.9%	38.8%	–	23.1%
Cc1cn(-c2cc(NC(=O)c3cncc(C#Cc4cnc(N)c5ncccc45)c3)cc(C(F)(F)F)c2)cn1	62.7%	50.9%	64.5%	76.3%	106%	62.3%	92.1%	60.1%	86.9%	83.6%	55.5%	62.6%	73.9%	35.6%	79.8%	25%	–	75.3%

From PubChem BioAssay (NCI)
